# Assay results as given in paper PMC5540273 (PLoS ONE, 2017).
# Read-outs that look alike come from different tables or passages of the source.
# Columns and labels:
# ASK2 = test system: T1, ASK2; conditions: concentration: 1 μM,replicates: in singlicate; n = 1
# T1 construct: gene MAP3K6
# AURKA = conditions: concentration: 1 μM,replicates: in singlicate; n = 1
# AURKB = conditions: concentration: 1 μM,replicates: in singlicate; n = 1
# AURKC = conditions: concentration: 1 μM,replicates: in singlicate; n = 1
# AXL = conditions: concentration: 1 μM,replicates: in singlicate; n = 1
# BIKE = test system: T2, BIKE; conditions: concentration: 1 μM,replicates: in singlicate; n = 1
# T2 construct: gene BMP2K
# BLK = conditions: concentration: 1 μM,replicates: in singlicate; n = 1
# BMPR1A = conditions: concentration: 1 μM,replicates: in singlicate; n = 1
# BMPR1B = conditions: concentration: 1 μM,replicates: in singlicate; n = 1
# BMPR2 = conditions: concentration: 1 μM,replicates: in singlicate; n = 1
# BMX = conditions: concentration: 1 μM,replicates: in singlicate; n = 1
# BRAF = conditions: concentration: 1 μM,replicates: in singlicate; n = 1
# BRK = test system: T3, BRK; conditions: concentration: 1 μM,replicates: in singlicate; n = 1
# T3 construct: gene PTK6
# BRSK1 = conditions: concentration: 1 μM,replicates: in singlicate; n = 1
# BRSK2 = conditions: concentration: 1 μM,replicates: in singlicate; n = 1
# BTK = conditions: n = 1
# BUB1 = conditions: concentration: 1 μM,replicates: in singlicate; n = 1
# CAMK1B = conditions: concentration: 1 μM,replicates: in singlicate; n = 1
# CAMK1D = conditions: concentration: 1 μM,replicates: in singlicate; n = 1
# CAMK1G = conditions: concentration: 1 μM,replicates: in singlicate; n = 1
# [1] = concentration: 1 μM,replicates: in singlicate
# 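Further: KINOMEscan kinase panel screen.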
compound,measurement,setting,value
CS(=O)(=O)c1cccc(CNc2nc(Nc3ccc4c(c3)[C@@H]3C[C@@H]4CNC3=O)ncc2C(F)(F)F)c1,%Inh,ASK2,0%
same,%Inh,AURKA,99.4%
same,%Inh,AURKB,95.7%
same,%Inh,AURKC,73%
same,%Inh,AXL,93.2%
same,%Inh,BIKE,96.2%
same,%Inh,BLK,30%
same,%Inh,BMPR1A,0%
same,%Inh,BMPR1B,0%
same,%Inh,BMPR2,0%
same,%Inh,BMX,4%
same,%Inh,BRAF,0%
same,%Inh,BRK,0%
same,%Inh,BRSK1,0%
same,%Inh,BRSK2,0%
same,%Inh,BTK; [1],0%
same,%Inh,BUB1,0%
same,%Inh,CAMK1B,19%
same,%Inh,CAMK1D,0%
same,%Inh,CAMK1G,0%
Cn1ccc2ncnc(Oc3ccc(NC(=O)Nc4cc(C(C)(C)C)on4)c(Cl)c3)c21,%Inh,ASK2,0%
same,%Inh,AURKA,6%
same,%Inh,AURKB,88%
same,%Inh,AURKC,15%
same,%Inh,AXL,97.2%
same,%Inh,BIKE,0%
same,%Inh,BLK,87%
same,%Inh,BMPR1A,7%
same,%Inh,BMPR1B,16%
same,%Inh,BMPR2,5%
same,%Inh,BMX,33%
same,%Inh,BRAF,76%
same,%Inh,BRK,10%
same,%Inh,BRSK1,8%
same,%Inh,BRSK2,0%
same,%Inh,BTK; [1],0%
same,%Inh,BUB1,5%
same,%Inh,CAMK1B,0%
same,%Inh,CAMK1D,14%
same,%Inh,CAMK1G,12%
CC(=O)Nc1ccc(-c2cc3ncnc(SCC(=O)O)c3s2)cc1,%Inh,ASK2,0%
same,%Inh,AURKA,4%
same,%Inh,AURKB,97.1%
same,%Inh,AURKC,32%
same,%Inh,AXL,36%
same,%Inh,BIKE,19%
same,%Inh,BLK,0%
same,%Inh,BMPR1A,8%
same,%Inh,BMPR1B,0%
same,%Inh,BMPR2,7%
same,%Inh,BMX,0%
same,%Inh,BRAF,4%
same,%Inh,BRK,0%
same,%Inh,BRSK1,28%
same,%Inh,BRSK2,3%
same,%Inh,BTK; [1],0%
same,%Inh,BUB1,47%
same,%Inh,CAMK1B,0%
same,%Inh,CAMK1D,0%
same,%Inh,CAMK1G,19%
COc1cccc(CNC(=O)NC2CCN(c3ccnc(Nc4cc(OC)c(OC)c(OC)c4)n3)C2)c1 (stereo not shown) [GSK1379765],%Inh,ASK2,0%
same,%Inh,AURKA,85%
same,%Inh,AURKB,91.4%
same,%Inh,AURKC,79%
same,%Inh,AXL,30%
same,%Inh,BIKE,53%
same,%Inh,BLK,9%
same,%Inh,BMPR1A,0%
same,%Inh,BMPR1B,0%
same,%Inh,BMPR2,23%
same,%Inh,BMX,23%
same,%Inh,BRAF,0%
same,%Inh,BRK,34%
same,%Inh,BRSK1,0%
same,%Inh,BRSK2,0%
same,%Inh,BTK; [1],42%
same,%Inh,BUB1,81%
same,%Inh,CAMK1B,35%
same,%Inh,CAMK1D,17%
same,%Inh,CAMK1G,0%
Cn1ccc2ncnc(Oc3ccc(NC(=O)Nc4cnn(C(C)(C)C)c4)c(Cl)c3)c21,%Inh,ASK2,9%
same,%Inh,AURKA,23%
same,%Inh,AURKB,44%
same,%Inh,AURKC,52%
same,%Inh,AXL,76%
same,%Inh,BIKE,19%
same,%Inh,BLK,32%
same,%Inh,BMPR1A,17%
same,%Inh,BMPR1B,6%
same,%Inh,BMPR2,9%
same,%Inh,BMX,0%
same,%Inh,BRAF,77%
same,%Inh,BRK,0%
same,%Inh,BRSK1,0%
same,%Inh,BRSK2,12%
same,%Inh,BTK; [1],0%
same,%Inh,BUB1,0%
same,%Inh,CAMK1B,9%
same,%Inh,CAMK1D,0%
same,%Inh,CAMK1G,0%
OCCn1cc(-c2cnc3nnn(Cc4ccc5ncccc5c4)c3n2)cn1,%Inh,ASK2,0%
same,%Inh,AURKA,0%
same,%Inh,AURKB,0%
same,%Inh,AURKC,0%
same,%Inh,AXL,0%
same,%Inh,BIKE,0%
same,%Inh,BLK,4%
same,%Inh,BMPR1A,7%
same,%Inh,BMPR1B,0%
same,%Inh,BMPR2,0%
same,%Inh,BMX,0%
same,%Inh,BRAF,1%
same,%Inh,BRK,0%
same,%Inh,BRSK1,22%
same,%Inh,BRSK2,0%
same,%Inh,BTK; [1],0%
same,%Inh,BUB1,0%
same,%Inh,CAMK1B,0%
same,%Inh,CAMK1D,4%
same,%Inh,CAMK1G,0%
COc1cccc(OC)c1C(=O)Nc1cccc(-c2nn3ccccc3c2-c2ccnc(Nc3cccc(F)c3)n2)c1 [GSK361065],%Inh,ASK2,0%
same,%Inh,AURKA,32%
same,%Inh,AURKB,0%
same,%Inh,AURKC,70%
same,%Inh,AXL,30%
same,%Inh,BIKE,0%
same,%Inh,BLK,41%
same,%Inh,BMPR1A,9%
same,%Inh,BMPR1B,21%
same,%Inh,BMPR2,0%
same,%Inh,BMX,21%
same,%Inh,BRAF,17%
same,%Inh,BRK,19%
same,%Inh,BRSK1,0%
same,%Inh,BRSK2,16%
same,%Inh,BTK; [1],0%
same,%Inh,BUB1,11%
same,%Inh,CAMK1B,0%
same,%Inh,CAMK1D,13%
same,%Inh,CAMK1G,0%
CSc1nccc(-c2c(-c3ccc(F)cc3)ncn2CCCN2CCOCC2)n1.Cl [SB-217146],%Inh,ASK2,0%
same,%Inh,AURKA,7%
same,%Inh,AURKB,35%
same,%Inh,AURKC,0%
same,%Inh,AXL,0%
same,%Inh,BIKE,0%
same,%Inh,BLK,0%
same,%Inh,BMPR1A,0%
same,%Inh,BMPR1B,4%
same,%Inh,BMPR2,39%
same,%Inh,BMX,0%
same,%Inh,BRAF,4%
same,%Inh,BRK,0%
same,%Inh,BRSK1,0%
same,%Inh,BRSK2,0%
same,%Inh,BTK; [1],0%
same,%Inh,BUB1,14%
same,%Inh,CAMK1B,0%
same,%Inh,CAMK1D,12%
same,%Inh,CAMK1G,0%
CCN1CCN(CCCC(=O)Nc2n[nH]c3nc(-c4ccc(O)cc4)c(Br)cc23)CC1 [SB-731579],%Inh,ASK2,49%
same,%Inh,AURKA,0%
same,%Inh,AURKB,5%
same,%Inh,AURKC,0%
same,%Inh,AXL,57%
same,%Inh,BIKE,9%
same,%Inh,BLK,0%
same,%Inh,BMPR1A,0%
same,%Inh,BMPR1B,15%
same,%Inh,BMPR2,12%
same,%Inh,BMX,0%
same,%Inh,BRAF,81%
same,%Inh,BRK,0%
same,%Inh,BRSK1,50%
same,%Inh,BRSK2,54%
same,%Inh,BTK; [1],0%
same,%Inh,BUB1,5%
same,%Inh,CAMK1B,65%
same,%Inh,CAMK1D,17%
same,%Inh,CAMK1G,0%
Cn1cc(-c2cccc3c(N)c(C(N)=O)nnc23)cn1,%Inh,BTK; 1 µM,86%
